A selection: hits, their analogues and other compounds. The true share with any hit is near 1.6%.
KCNQ2 block: inhibitors of rat KCNQ2 potassium channel; CHO-K1 KCNQ2, FluxOR thallium flux, 20 min; active compounds read low; B-score at 10 µM; AID 2156; actives 1.1% (n = 310,000);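 active = fluorescence ratio B-score at most minus 3 library SDs, with starting brightness B-score within 2 library SDs, cut at about -5.5 in these data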
Target sequence (O88943 whole entry, looked up): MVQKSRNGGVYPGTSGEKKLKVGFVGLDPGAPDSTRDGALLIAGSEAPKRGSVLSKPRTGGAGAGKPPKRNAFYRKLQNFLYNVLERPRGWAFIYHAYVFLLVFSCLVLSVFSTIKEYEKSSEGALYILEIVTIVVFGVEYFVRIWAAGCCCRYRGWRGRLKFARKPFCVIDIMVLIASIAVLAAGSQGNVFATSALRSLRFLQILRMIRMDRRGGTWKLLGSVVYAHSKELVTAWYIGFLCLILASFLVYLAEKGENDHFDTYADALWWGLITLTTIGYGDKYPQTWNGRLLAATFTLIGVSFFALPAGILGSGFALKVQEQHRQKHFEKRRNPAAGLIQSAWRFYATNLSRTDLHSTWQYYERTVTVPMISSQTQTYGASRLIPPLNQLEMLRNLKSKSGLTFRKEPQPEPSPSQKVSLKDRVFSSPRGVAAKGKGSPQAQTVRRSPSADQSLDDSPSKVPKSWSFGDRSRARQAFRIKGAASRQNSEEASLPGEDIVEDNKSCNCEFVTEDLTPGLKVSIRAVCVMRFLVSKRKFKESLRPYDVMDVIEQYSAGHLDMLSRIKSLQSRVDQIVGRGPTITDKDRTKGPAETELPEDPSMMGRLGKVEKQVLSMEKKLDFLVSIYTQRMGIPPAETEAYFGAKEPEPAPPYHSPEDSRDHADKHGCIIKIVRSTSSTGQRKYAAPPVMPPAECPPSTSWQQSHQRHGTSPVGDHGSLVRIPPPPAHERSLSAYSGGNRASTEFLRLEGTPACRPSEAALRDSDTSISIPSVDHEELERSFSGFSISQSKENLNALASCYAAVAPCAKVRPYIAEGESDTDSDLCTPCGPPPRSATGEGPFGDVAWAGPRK
KCNQ2 pot: KCNQ2 (rat) channel potentiation; O88943; CHO-K1 KCNQ2, FluxOR thallium flux fluorescence; active compounds read high; B-score at 10 µM; actives 0.54% (n = 310,000); AID 2239;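 active = fluorescence ratio B-score at least 3 SD of library B-scores, with initial fluorescence B-score within 3 of them, cut at about 5.3 in these data; same plate scores as AID 2156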;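 note: B-score of peak minus minimum over baseline fluorescence ratio after K+ and Tl+ stimulus; positive B-score means potentiation of KCNQ2 with more thallium influx and brighter signal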
Kir21 confirm: confirmation of mouse Kir2.1 potassium channel inhibitors | shares compounds with KCNQ2 pot | Kir2.1-expressing cells, FluxOR thallium flux fluorescence; active compounds read low | Tl flux remaining, % of negative control (active compounds read low), % at 10 µM | actives 41% (n = 2,300) | AID 2032;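 active = Primary-screen hit whose thallium flux fell at least 3 control SD below untreated wells in both duplicates, with normal baseline fluorescence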;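 note: 0% = blank wells without stimulus and 100% = stimulated no-compound controls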
HEK293 Tl flux: alters thallium flux in parental HEK293 cells, Kir2.1 counter-screen; AID 2105; FluxOR thallium flux fluorescence; 0% = unstimulated blank wells; actives 19% (n = 2,300); shares compounds with KCNQ2 pot; FluxOR signal as % of negative control (100 = no effect), % at 10 µM;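 active = dye signal at least 3 control SD above or below untreated wells in both duplicates, raw fluorescence within 3, either direction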;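 note: percent is based on the flux ratio of peak minus minimum fluorescence over baseline F0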
CHO-K1 Tl ctr: alters thallium flux in parental CHO-K1 cells, KCNQ2 counter-screen. shares compounds with KCNQ2 pot. FluxOR thallium flux fluorescence; zero = vehicle mean+3SD, 100% = vehicle-minus-blank window. activity increase over 3SD of controls, % at 10 µM. actives 43% (n = 1,200). AID 2282;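 active = signal rise of at least 3 SD above the untreated control mean, in both duplicate wells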;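 note: counter screen of KCNQ2 potentiator hits so any rise reflects channel-independent effects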
KCNQ1 sel pot: selectivity of KCNQ2 potentiators: effect on human KCNQ1. actives 28% (n = 1,200). shares compounds with KCNQ2 pot. activation over 3SD threshold, % at 10 µM. CHO KCNQ1 stable, FluxOR thallium flux fluorescence; beyond 3SD, as % of vehicle-control signal;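 active = fluorescence ratio rise of at least 3 SD of vehicle wells above their mean, in both replicate wells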;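 note: 0% = vehicle mean plus 3 SD and 100% = vehicle minus unstimulated blank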
KCNQ2 pot confirm: rat KCNQ2 channel potentiator confirmation | CHO-KCNQ2 cells, FluxOR thallium flux fluorescence | AID 2287 | shares compounds with KCNQ2 pot | actives 68% (n = 1,200) | potentiation, less the hit threshold, % at 10 µM;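 active = fluorescence ratio rising 3 SD or more over the vehicle control mean in both replicates, plus primary screen hit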;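 note: peak minus minimum thallium fluorescence divided by baseline after K/Tl stimulus; 0% = vehicle mean plus 3 SD and 100% = vehicle minus unstimulated blank difference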
Kir21 spec: mouse Kir2.1 off-target activity of KCNQ2 potentiators; HEK293 Kir2.1, FluxOR thallium flux fluorescence; AID 2345; actives 2% (n = 1,200); activity over 3SD threshold, % at 10 µM; shares compounds with KCNQ2 pot;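 active = fluorescence ratio rise of at least 3 SD above the vehicle-control mean, seen in both replicates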;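 note: 0% = vehicle mean plus 3 SD and 100% = vehicle minus no-stimulus blank window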
KCNQ2 W236L MoA: rat KCNQ2 W236L mutant potentiation by KCNQ2 potentiators; actives 10% (n = 940); AID 2558; current increase over 3SD of negative controls (%), active compounds read high, % at 25 µM; CHO KCNQ2-W236L, automated patch clamp current; shares compounds with KCNQ2 pot;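 active = current increase at least 3 SD of the untreated controls above them in both duplicate recordings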
* marks the source's active call; other numbers are inactive results; i = inactive; x = not tested or not shown.

SMILES | KCNQ2 block | KCNQ2 pot | Kir21 confirm | HEK293 Tl flux | others
CCCCc1nc(SCC(=O)N2CCCCC2)c2c(=O)n(C)c(=O)n(C)c2n1 | i | 26* | i | i | CHO-K1 Tl ctr=-16;KCNQ1 sel pot=-25;KCNQ2 pot confirm=100*;Kir21 spec=-43;KCNQ2 W236L MoA=i
CCN(c1ccccc1)S(=O)(=O)c1cc([N+](=O)[O-])ccc1N | i | 5 | 56%* | i
Cc1ccc(N(CC(=O)Nc2ccc3c(c2)OCCO3)S(C)(=O)=O)cc1 | i | x | x | x
COc1ccc(C(=O)NCCc2nnc3ccc(SCC(=O)N4CCCC4)nn23)cc1 | i | x | x | x
COc1ccc(Br)c(C(=O)NC2CCCC2)c1 | i | x | x | x
CCC(CC)NC(=O)c1ccccc1Oc1ccccc1 | i | x | 55%* | i
CCC(=O)N1CCc2cc(S(=O)(=O)CCC(=O)Nc3ccc(OC)c(OC)c3)ccc21 | i | 0.05 | x | x
COc1ccc(S(=O)(=O)N2CCOCC2)cc1NC(=O)CSc1n[nH]c(C(C)C)n1 | i | x | x | x
CC(OC(=O)c1ccccc1)C(=O)NCCC1=CCCCC1 (centres undefined) | i | 1.2 | x | x
CSc1nc(C(C)C)ccc1CNC(=O)CC(C)c1ccccc1 (centres undefined) | i | 30* | i | i | CHO-K1 Tl ctr=-11;KCNQ1 sel pot=35*;KCNQ2 pot confirm=112*;Kir21 spec=-27;KCNQ2 W236L MoA=i
CC(C)(C)c1ccc(C(=O)NC2CCS(=O)(=O)C2)cc1 (centres undefined) | i | x | x | x
Cc1cc(NC(=O)COC(=O)C2CC(=O)N(c3ccccc3Cl)C2)no1 (centres undefined) | i | 1.5 | x | x
COc1ccc(/C=C2/SC(=O)N(CCC(=O)Nc3ccc(C)cc3)C2=O)cc1OC | i | 0.85 | x | x
Cc1ccccc1CC1(CO)CCCN(C(=O)CCCN2CCCCC2=O)C1 (centres undefined) | i | x | x | x
Cc1ccc(NS(=O)(=O)c2cccc(C(=O)N(C)Cc3cccs3)c2)cc1 | i | x | x | x
O=C(CCN1CCCC1)c1cccs1 | i | x | x | x
C=CCn1c(=O)c2ccccc2n2c(SCC(=O)NCC)nnc12 | i | 1.2 | x | x
COC(=O)c1ccc(Oc2nc(NC(C)C)nc(N(C)C)n2)cc1 | i | 11* | i | i | CHO-K1 Tl ctr=-16;KCNQ1 sel pot=-12;KCNQ2 pot confirm=-26;Kir21 spec=-32
COc1ccccc1NC(=O)C(=O)NCC(c1ccco1)N1CCc2ccccc2C1 (centres undefined) | i | x | x | x
COc1ccc(/C=N/NC(=O)c2nc(-c3ccccc3)cc(-c3ccccc3)n2)cc1OC | i | x | x | x
CCC(Oc1ccccc1)C(=O)Nc1ccccc1N1CCCCC1 (centres undefined) | i | x | x | x
CCCCN(CC(=O)Nc1c(C)cccc1CC)C(=O)SCC | i | x | x | x
Cc1ccc(C23CC4CC(CC(NC(=O)NCCN(C)C)(C4)C2)C3)cc1 | i | x | x | x
Cc1[nH]n(-c2ccccc2)c(=O)c1/C=N/NC(=O)c1ccc(O)cc1O | i | x | x | x
CC1CCCN(S(=O)(=O)c2ccc(S(=O)(=O)N3CCC4(CC3)OCCO4)cc2)C1 (centres undefined) | i | x | x | x
SMILES | KCNQ2 block | KCNQ2 pot | Kir21 confirm | HEK293 Tl flux | others
COc1cc(/C=C/C(=O)OCC(=O)NC(=O)NC(C)C)cc(S(=O)(=O)N2CCc3ccccc32)c1OC | i | x | x | x
CCOc1ccc(S(=O)(=O)N2CCC(C(=O)NCc3ccco3)CC2)cc1C | i | 1.8 | x | x
CCOC(=O)C1CCN(C(=O)c2cccc(Cl)c2)CC1 | i | 0.56 | x | x
Cc1cc(N2C(=O)C(O)=C(C(=O)c3ccco3)C2c2ccccc2F)no1 (centres undefined) | i | x | x | x
Cc1nc(N2CCC(C)CC2)c2oc3ccccc3c2n1 | i | x | x | x
COc1cccc(CNC(=O)C(C(=O)NCc2cccc(OC)c2)c2ncc(C(F)(F)F)cc2Cl)c1 | i | 0.23 | x | x
O=S(=O)(Nc1cccc(CCc2ccccn2)c1)c1ccc(Cl)cc1 | i | x | i | i
